# Results taken from PubChem BioAssay (NCI).
# This is part of a sample that, as a whole, favours compounds with a hit. Of some 83,000 tested, about 20% had one in any assay.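 Results are percent growth after 48 hours of single-concentration exposure. 100 means growth as in untreated cells, lower positive values show inhibition; negative values down to -100 show cell death.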 Values without a mark were called inactive. Calls of active or inactive are those of the source. Rule for the calls: active = growth percent below 10; inactive = the rest.
# Key:
# Assay in all cases: NCI-60 one-dose screen, 48 h (100 = growth as untreated, 0 = no growth, -100 = all killed)
# Details in all cases: 10 µM unless noted
# HCT-15 colon = test system: HCT-15 colon
# HT29 colon = test system: HT29 colon
# SNB-75 CNS = test system: SNB-75 CNS
# SNB-19 CNS = test system: SNB-19 CNS
# U251 CNS = test system: U251 CNS
# PC-3 prostate = test system: PC-3 prostate
# SK-MEL-5 melanoma = test system: SK-MEL-5 melanoma
# UACC-62 melanoma = test system: UACC-62 melanoma
# LOX IMVI melanoma = test system: LOX IMVI melanoma
# SK-MEL-28 melanoma = test system: SK-MEL-28 melanoma
# SK-MEL-2 melanoma = test system: SK-MEL-2 melanoma
# EKVX NSCLC = test system: EKVX NSCLC
# SN12C renal = test system: SN12C renal
# UO-31 renal = test system: UO-31 renal
# TK-10 renal = test system: TK-10 renal
# ACHN renal = test system: ACHN renal
# CAKI-1 renal = test system: CAKI-1 renal
# A498 renal = test system: A498 renal
# CCRF-CEM leukemia = test system: CCRF-CEM leukemia
# MOLT-4 leukemia = test system: MOLT-4 leukemia
SMILES,growth (HCT-15 colon),growth (HT29 colon),growth (SNB-75 CNS),growth (SNB-19 CNS),growth (U251 CNS),growth (PC-3 prostate),growth (SK-MEL-5 melanoma),growth (UACC-62 melanoma),growth (LOX IMVI melanoma),growth (SK-MEL-28 melanoma),growth (SK-MEL-2 melanoma),growth (EKVX NSCLC),growth (SN12C renal),growth (UO-31 renal),growth (TK-10 renal),growth (ACHN renal),growth (CAKI-1 renal),growth (A498 renal),growth (CCRF-CEM leukemia),growth (MOLT-4 leukemia)
CCCCCCCCn1ccc2cc(NC(=O)Cn3cc(CN4CCOCC4)nn3)ccc21,92.4%,108%,100%,92.9%,88.5%,75.2%,86.7%,86.8%,102%,99.8%,100%,87.9%,100%,78.3%,108%,98.5%,83.9%,99.7%,-31.6% (active),35.8%
O=C1N[C@@H]2[C@@H](O)[C@@H](O)[C@H](O)C[C@H]2c2cc3c(c(O)c21)OCCO3,-11.9% (active),-14.5% (active),-4.29% (active),-10.4% (active),-14.9% (active),-9.66% (active),-52.1% (active),-13.3% (active),-41.1% (active),-16.4% (active),-48.7% (active),-14.3% (active),-9.95% (active),-19.7% (active),-11.9% (active),-14.5% (active),4.9% (active),-29.7% (active),-6.07% (active),-0.799% (active)
CCCCNC1=C(OCC)C(=O)c2ccccc2C1=O,94.3%,123%,96.1%,100%,99.7%,94.4%,91.9%,97.5%,68.8%,114%,104%,104%,97.2%,91.5%,145%,105%,110%,37.4%,100%,108%
COc1cc(/C=C\c2cc(/C=C\c3ccc(O)c(OC)c3)n(C(=O)CNc3ccc(Cl)cc3)n2)ccc1O,11.3%,15.8%,25.5%,45.6%,16.1%,33.9%,15.9%,10.9%,11.2%,49.5%,9.05% (active),42.2%,22.5%,15.9%,47.2%,23.6%,29.3%,44.5%,10%,8.25% (active)
CCCCCCNc1nc(NCCCCCC)c2[nH]c(NCCCCCC)nc2n1,88.1%,36.6%,-8.09% (active),89.8%,-32.8% (active),18.7%,78.1%,81.2%,1.23% (active),98.2%,30.2%,44%,26.5%,80.9%,116%,100%,74.1%,40.3%,-29.6% (active),-12.5% (active)
CCCCCCCC/C=C\CCCCCCCCOc1ccccc1CC(=O)NCC[N+]1(C)CCCCC1,102%,9.78% (active),49.3%,52.6%,39%,3.49% (active),86.5%,53.8%,75.7%,84.2%,88.2%,93.4%,43.2%,94.8%,75.8%,110%,81.9%,94.6%,23.1%,20.5%
O=C(/C=C/c1ccccc1)Nc1ncc(Cc2ccccc2)s1,14.2%,4.97% (active),-2.19% (active),42.6%,9.07% (active),23.4%,30.6%,3.28% (active),6.49% (active),47%,26.1%,23.2%,32.4%,30.4%,35%,26.5%,27.8%,12.6%,20.3%,22.6%
CCOC(=O)C1=C(c2ccccc2)N=c2s/c(=C/c3ccc(Br)cc3)c(=O)n2C1c1ccc(O)cc1 (stereo not given),82.3%,87.6%,68.7%,86.7%,81.1%,64.1%,91.9%,76.1%,91.7%,92.5%,95.9%,76.8%,85.2%,78.5%,91.7%,104%,62.2%,73.2%,83%,68%
